# Test results: the supplement of paper PMC12350171
# Structures can show the parent of a compound that is named as a salt. A number with no mark means an inactive call.
# What was measured:
# Conditions in all cases: 20 µM
# [1] = tested on: Salmonella enterica typhimurium; test: growth AUC normalised to DMSO control (fraction of control); higher = less growth inhibition, active = hit call of the paper
# Method in brief: (§1)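 Hemin and NAD were added to the medium for Haemophilus parainfluenzae. All pathogens, after two anaerobic passages, were inoculated at a starting OD578 of 0.01 into pre-reduced mGAM plates with 20 μM compound and 1% DMSO under breathable seals, and OD578 was read hourly for 24 h in three biological replicates. AUC of each growth curve was obtained with the trapezoidal rule up to the exponential-to-stationary transition and normalised to DMSO controls from the same plate.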
# [2] = tested on: Shigella flexneri; test: as above
# Method in brief: as §1
# [3] = tested on: Vibrio cholerae; test: as above
# Method in brief: as §1
# [4] = tested on: Yersinia pseudotuberculosis; test: as above
# Method in brief: as §1
# [5] = tested on: P. vulgatus RND KO; test: growth AUC normalised to DMSO control (median) (fraction of control); higher = less growth inhibition, active = hit call of the paper
# Method in brief: (§2)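 For normalised area under the curve, growth curves were truncated at entry into stationary phase, integrated by the trapezoidal rule and divided against vehicle wells on the same plate. The curves came from strains passaged twice overnight without oxygen and then grown in mGAM in 96-well plates at a starting OD578 of 0.01. Each well held an approved-drug library compound at 20 μM with 1% DMSO, and OD578 was read hourly for 24 h in an anaerobic incubator. Values are medians of three biological replicates.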
# [6] = tested on: P. vulgatus WT; test: as above
# Method in brief: as §2
# [7] = tested on: S. enterica typhimurium WT; test: as above
# Method in brief: as §2
# [8] = tested on: S. enterica typhimurium tolC KO; test: as above
# Method in brief: as §2
# 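Wherever growth AUC normalised to DMSO control (median) is given: active when median AUC fell below 0.1.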
Compound,growth AUC normalised to DMSO control [1],growth AUC normalised to DMSO control [2],growth AUC normalised to DMSO control [3],growth AUC normalised to DMSO control [4],growth AUC normalised to DMSO control [5],growth AUC normalised to DMSO control [6],growth AUC normalised to DMSO control [7],growth AUC normalised to DMSO control [8]
NCCNCCNCCNCCN [Tetraethylenepentamine pentahydrochloride],0.99,0.972,0.979,0.998,0.998,0.995,1.01,1
CCC(C)n1ncn(-c2ccc(N3CCN(c4ccc(OCC5COC(Cn6cncn6)(c6ccc(Cl)cc6Cl)O5)cc4)CC3)cc2)c1=O (stereo not given) [Itraconazole],1.01,1.03,1.04,0.998,1.1,1.1,1.02,1
CN[C@@H]1[C@@H](O)[C@@H](O[C@@H]2[C@@H](O)[C@H](O[C@H]3OC(CN)=CC[C@H]3N)[C@@H](N)C[C@H]2N)OC[C@]1(C)O [Sisomicin sulfate],1,0.986,0.996,0.982,0.994,1,1,1.01
Cc1c(NC(C)C)c(=O)n(-c2ccccc2)n1C [Isopyrin hydrochloride],1.02,1.01,1.02,0.982,1.02,1.06,1,1.01
CO[C@@]1(NC(=O)C2SC(=C(C(N)=O)C(=O)O)S2)C(=O)N2C(C(=O)O)=C(CSc3nnnn3C)CS[C@@H]21 (stereo not given in full) [Cefotetan],0.00234 (active),0.0192 (active),0.186 (active),0.0842 (active),0.0118 (active),0.0068 (active),0.00563 (active),0.00413 (active)
C[C@@H]1CN(c2c(F)c(N)c3c(=O)c(C(=O)O)cn(C4CC4)c3c2F)C[C@H](C)N1 [Sparfloxacin],0.00775 (active),0.047 (active),0.0469 (active),0.0357 (active),0.0205 (active),0.0159 (active),0.0129 (active),0.00501 (active)
CC(C)(C)NC[C@H](O)COc1cccc2c1CCCC2=O [(-) Levobunolol hydrochloride],0.994,0.936,0.973,0.989,0.982,0.981,0.995,0.997
CC[C@@]1(O)C(=O)OCc2c1cc1n(c2=O)Cc2cc3c(CN(C)C)c(O)ccc3nc2-1 [Topotecan],1.05,1.04,1.03,1.02,1.01,1.02,1.02,0.983
O=C(O)Cc1sc(-c2ccccc2)nc1-c1ccc(Cl)cc1 [Fentiazac],0.993,1.03,1,1.02,0.896,0.947,1,0.98
Cc1c(N(C)C)c(=O)n(-c2ccccc2)n1C [Amidopyrine],1.01,1.03,1.05,1.01,1,1.02,1.01,0.999
CC[N+](C)(C)Cc1ccccc1Br [Bretylium tosylate],1,1.01,1.02,1.02,0.995,1.03,1,0.999
NC(N)=Nc1nc(CSCC/C(N)=N/S(N)(=O)=O)cs1 [Famotidine],1,0.965,0.993,0.97,1.01,1.04,1.01,0.996
C[C@H]1O[C@H](O[C@H]2[C@H](O)[C@@H](O)[C@@H](O[C@@H]([C@H](O)[C@@H](O)C=O)[C@H](O)CO)O[C@@H]2CO)[C@H](O)[C@@H](O)[C@@H]1N[C@H]1C=C(CO)[C@@H](O)[C@H](O)[C@H]1O [Acarbose],1.04,0.995,0.999,1.01,1.01,0.884,1.03,1
CN1CCC(=C2c3ccccc3Sc3ccccc32)CC1 [Pimethixene maleate],0.988,0.948,0.853,1.02,0.812,0.776,1,0.956
CCCCC[C@H](O)/C=C/[C@H]1[C@H](O)CC(=O)[C@@H]1CCCCCCC(=O)O [Alprostadil],0.992,0.989,0.99,0.999,0.994,1.01,1,1.01
CCCN(CCC)CCc1cccc2c1CC(=O)N2 [Ropinirole hydrochloride],0.997,1.02,0.976,0.985,1.03,1.04,1,0.988
CN(C)c1nc(N(C)C)nc(N(C)C)n1 [Altretamine],1.01,1.06,1.05,1.02,1.01,0.998,1,0.99
O=C(O)COC(=O)Cc1ccccc1Nc1c(Cl)cccc1Cl [Aceclofenac],0.995,0.979,0.979,0.999,0.995,0.983,1.01,0.998
OCCN1CCN(CCCN2c3ccccc3Sc3ccc(C(F)(F)F)cc32)CC1 [Fluphenazine dihydrochloride],1.01,0.97,1.01,1.01,1,1,0.993,0.918
CNc1ncnc2c1ncn2[C@@H]1O[C@H](CO)[C@@H](O)[C@H]1O [N6-methyladenosine],0.972,1.03,1,0.97,0.998,1.02,1.02,1.01
CN1CCC[C@@H]1CCO[C@](C)(c1ccccc1)c1ccc(Cl)cc1 [Clemastine fumarate],0.999,0.969,0.926,1.02,0.944,0.947,0.998,0.925
Cn1c(=O)c2c(ncn2CC(=O)O)n(C)c1=O [Acefylline],0.979,0.987,0.98,0.987,0.987,0.996,0.996,1.01
CNCC(O)c1ccc(OC(=O)C(C)(C)C)c(OC(=O)C(C)(C)C)c1 (stereo not given) [Dipivefrin hydrochloride],1.01,1.04,1.05,1.01,1.02,1.03,1.02,0.953
NCCc1ccc(O)c(O)c1 [Dopamine hydrochloride],1.02,1.05,0.989,1.01,1.03,1.02,1,0.99
CC/C(=C(/CC)c1ccc(O)cc1)c1ccc(O)cc1 [Diethylstilbestrol],1,0.983,0.93,0.973,0.744,0.827,1,0.827
CN(C)/N=N/c1[nH]cnc1C(N)=O [Dacarbazine],0.989,0.976,0.994,1,1.04,1.03,0.997,1
"OC(CCN1CCCCC1)(c1ccccc1)C1CCCCC1 (stereo not given) [Trihexyphenidyl-D,L hydrochloride]",1,0.996,0.961,1.02,1.02,1.04,1.01,0.986
CCCCCN(C)CCC(O)(P(=O)(O)O)P(=O)(O)O [Ibandronate sodium],0.982,0.98,0.992,1.01,0.998,1.01,0.99,1
NS(=O)(=O)c1cc2c(cc1C(F)(F)F)NCNS2(=O)=O [Hydroflumethiazide],1.01,1.01,0.998,0.998,1.02,0.986,1.01,1.01
CC(=O)OCC(=O)NCCCOc1cccc(CN2CCCCC2)c1 [Roxatidine acetate hydrochloride],0.99,0.981,1,0.939,0.996,0.985,0.994,0.986
